The list is not random: actives were taken first. Their share in the collection is about 0.58%.
Vc quorum ag-1: induces V. cholerae light production without autoinducers. V. cholerae BH1578 lux reporter, luminescence, 6 h. activation, % at 18.7 µM. 350,000 tested, 0.16% active; in the data active = activation mostly above about 9.7%, no sharp cut-off
FadD28 FP inh: inhibitors of Mycobacterium tuberculosis FadD28 bisubstrate binding | AID 588549 | FadD28 bisubstrate probe binding, fluorescence polarization | inhibition, % at 12.5 µM | 360,000 tested, 0.22% active; in the data active = inhibition above about 8.5%, passing the limit was not always enough
Y pestis TopoI: Y. pestis Topo-I inhibition via cleavage products; Y. pestis Topo-I cleavage product accumulation, plate reader; activity, % at 10 µM; 360,000 tested, 0.064% active; AID 504884; in the data active = activity above about 50%, passing the limit was not always enough
BioA inh: BioA (M. tuberculosis) enzyme inhibition; purified M. tuberculosis BioA enzyme, plate reader; inhibition, % at 9.99 µM; 360,000 tested, 0.096% active; in the data active = inhibition above about 40%
TcdB GH inh: inhibitors of Clostridioides difficile toxin B glycohydrolase; P18177; TcdB glycohydrolase enzymatic assay, plate reader; inhibition, % at 9.99 µM; 350,000 tested, 0.24% active; AID 652162; in the data active = inhibition above about 10%
Vc quorum ag-2: quorum light induction in BH1578 reporter strain | shares compounds with Vc quorum ag-1 | V. cholerae BH1578 lux reporter, luminescence, 6 h | activation, % at 50 µM | 620 tested, under 10 active; call rule not given here
HeLa 24h tox: HeLa cell viability loss at 24 h; shares compounds with Vc quorum ag-1; CellTiter-Glo ATP luminescence; activity change, negative = cytotoxicity, % at 35 µM; 25 tested, under 10 active; AID 624140;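 active = signal drop with fitted half-maximal concentration at or below twice the highest valid dose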
Starred values were filed as active, the others as inactive; i = inactive; x = no result given.

SMILES	Vc quorum ag-1	FadD28 FP inh	Y pestis TopoI	BioA inh	TcdB GH inh	Vc quorum ag-2	others
CO[C@H]1CN(C)C(=O)c2ccc(NC(=O)Nc3cccc(F)c3)cc2OC[C@H](C)N(C(=O)C2CC2)C[C@@H]1C	x	x	x	x	-1	x
CC(C)NC(=O)c1ccc(-c2cccc(C(F)(F)F)c2)o1	33*	-1	-2	1	x	0
COc1cc2c(cc1OC)CN(C(=O)[C@H]1[C@@H]3C(=O)O[C@@H](c4ccccc4)[C@@H](c4ccccc4)N3[C@@H](c3ccccc3OCCO)[C@]13C(=O)Nc1ccccc13)CC2	x	x	x	-5	-1	x
CCOC(=O)Nc1ccc(S(=O)(=O)Nc2cc(C)nc(C)n2)cc1	12	-2	2	-1	x	13
CCN(CC1COc2ccccc2O1)C(=S)Nc1ccccc1 (stereo not given)	12	-2	2	3	x	1
CCCS(=O)(=O)N1CCC(C(=O)N2CCN(C(=O)OCC)CC2)CC1	15*	1	1	1	x	0
CCOC(=O)c1nnn(-c2nonc2N)c1CN1CCc2ccccc2C1	12	-1	11	1	x	1
Cc1noc(C)c1S(=O)(=O)Nc1ccc2c(c1)C(=O)N([C@@H](C)CO)C[C@@H](C)[C@@H](CN(C)C(=O)Cc1ccccc1)OCCCC[C@@H](C)O2	x	x	x	1	-1	x
C[C@@H]1CCCCO[C@@H](CN(C)C(=O)Nc2ccccc2)[C@@H](C)CN([C@@H](C)CO)C(=O)c2cc(NS(=O)(=O)c3ccc(F)cc3)ccc2O1	x	x	x	x	-1	x
N#Cc1nc(-c2ccc(OCc3ccc(Cl)cc3)cc2)oc1NCc1cccnc1	17*	-3	17	-1	x	0
COc1ccc2c(c1OC)C(=O)N(c1nccs1)C2	12	-1	3	0	x	0
CNC(=O)C[C@@H]1CC[C@H]2[C@H](COc3ccc(NC(=O)c4ccc(F)c(F)c4)cc3C(=O)N2C)O1	x	x	x	2	-6	x
COc1ccc(Cl)cc1NC(=O)COC(=O)c1ccc(C)o1	x	-4	14	-1	1	i	HeLa 24h tox=-7
CC(C)NC(=O)Nc1ccc2c(c1)C(=O)N([C@@H](C)CO)C[C@@H](C)[C@@H](CN(C)CC1CCCCC1)OCCCC[C@H](C)O2	x	x	x	2	0	x
O=C(C[C@@H]1CC[C@@H]2[C@H](COC[C@@H](O)CN2C(=O)Nc2ccc(Cl)c(Cl)c2)O1)NCc1ccccc1	x	x	x	4	0	x
COc1cc(C(=O)Nc2ccc(NC(=O)c3ccccc3)nc2)cc(OC)c1OC	1	-1	-4	-1	1	x
Cc1noc(C)c1S(=O)(=O)Nc1ccc2c(c1)CC(=O)N([C@@H](C)CO)C[C@@H](C)[C@@H](CN(C)Cc1ccc(C(=O)Nc3ccccc3N)cc1)O2	x	x	x	x	-2	x
COc1ccc(NC(=O)N2CCCCN3[C@H](C2)[C@@H](c2ccc(C#Cc4ccccc4)cc2)[C@@H]3CO)cc1	x	x	x	-3	0	x
CCCCOC(=O)n1c(=O)oc2ccccc21	231*	-4	-6	-1	x	118
O=c1cc(-c2ccccc2)oc2cc(O)c(O)c(O)c12	0	6	-5	0	5	x
O=C(C[C@@H]1C=C[C@H](NC(=O)Nc2ccccc2F)[C@H](CO)O1)NCc1ccccc1	x	x	x	x	0	x
COCC(=O)N1[C@H](C(=O)Nc2ccccc2)[C@@H](CO)[C@@H]2Cn3c(ccc(-c4ccccc4)c3=O)[C@@H]21	x	x	x	-1	-2	x
COC(=O)c1ccc(-c2nc3cc(Cl)c(N)cc3s2)cc1	25*	-5	-5	-2	x	0
O=C(C1CCCC1)N1CC2(C1)[C@H](c1ccccc1)[C@@H](CO)N2Cc1ccccc1F	x	x	x	x	0	x
CNC(=O)C[C@@H]1CC[C@H]2[C@@H](COc3ccc(NC(=O)NC(C)C)cc3C(=O)N2C)O1	x	x	x	0	x	x
SMILES	Vc quorum ag-1	FadD28 FP inh	Y pestis TopoI	BioA inh	TcdB GH inh	Vc quorum ag-2	others
CC(C)NC(=O)N(C)C[C@@H]1Oc2ncc(C#CC3CCCCC3)cc2C(=O)N([C@H](C)CO)C[C@@H]1C	x	x	x	-2	x	x
O=[N+]([O-])c1ccc(N(CCO)CCO)c2c1no[n+]2[O-]	39*	1	1	-50	4	2
COCCNC(=S)N(CCCO)Cc1cc2cc3c(cc2[nH]c1=O)OCCO3	389*	-2	-5	-1	1	2
O=C(COC(=O)C1CCN(c2ccc(C(F)(F)F)cn2)CC1)NC1CCCCC1	14	-4	22	-1	0	0
C[C@H](NC(=O)c1ccco1)C(=O)Nc1ccc(S(=O)(=O)N2CCCC2)cc1	14	-1	-1	-3	x	18
Cc1cccc(N(CC(N)=O)C2SC(=O)N(c3ccccc3)C2=O)c1 (stereo not given)	25*	-4	-5	-2	x	10
O=C(COC(=O)[C@H](Cc1c[nH]c2ccccc12)NC(=O)c1ccc(Cl)cc1)Nc1ccc2c(c1)OCO2	2	-5	-10	-1	x	0
COc1cc(C2Nc3ccccc3C(=O)N2c2ccccc2)c(Br)cc1OCC(=O)O (stereo not given)	0	0	2	0	x	x
CCN(CC(=O)Nc1c(F)cccc1F)C(=O)c1ccc(C)c(S(=O)(=O)N2CCCCC2)c1	2	0	-7	2	x	0
COc1ccccc1NC(=O)Nc1ccc2c(c1)C(=O)N(C)C[C@@H](OC)[C@H](C)CN(C)[C@@H](C)CO2	x	x	x	0	x	x
COc1ccc(CN(C)C[C@H]2Oc3ccc(NC(=O)C4CCCCC4)cc3CC(=O)N([C@H](C)CO)C[C@@H]2C)cc1	x	x	x	5	0	x
CNC(=O)c1cc2cc(OC)ccc2n1CCN(Cc1ccccc1)Cc1ccccc1	25*	-4	23	2	x	0
O=C(CN1C(=O)N/C(=C\c2ccccc2OCc2ccc(C(=O)O)cc2)C1=O)Nc1ccc(F)cc1	0	1	6	0	-1	x
O=C(c1cn(-c2ccccc2)nc1-c1cccs1)N1CCOCC1	25*	0	7	0	x	0
O=C(COC(=O)c1ccc(Cl)c(S(=O)(=O)N2CCCC2)c1)NC1CCCC1	i	-2	-4	0	x	x
CC(C)Cn1c(CN2CCN(C)C(CCO)C2)nc2ccccc21 (stereo not given)	72*	1	-3	-2	1	0
Cc1ccc(S(=O)(=O)Nc2ccc3c(c2)C(=O)N([C@@H](C)CO)C[C@@H](C)[C@H](CN(C)S(=O)(=O)c2ccc(F)cc2)OCCCC[C@H](C)O3)cc1	x	x	x	-2	0	x
C=CCn1c(-c2cc(OC)cc(OC)c2)n[nH]c1=S	22*	-1	4	0	x	0
CSc1ccc(C#N)cc1NC(=O)c1ccc(Cl)cc1Cl	186*	-1	-6	x	x	0
CC(C)NC(=O)N(C)C[C@H]1Oc2c(NC(=O)C3CCOCC3)cccc2C(=O)N([C@@H](C)CO)C[C@@H]1C	x	x	x	1	1	x
Cc1ccn2c(=S)[nH]nc2c1	-6	-2	7	-3	-2	x
CCN(CC)C(=O)c1sc(NC(=O)Cc2ccc(OC)cc2)c(C#N)c1C	17*	-1	9	-1	x	0
COc1ccc(S(=O)(=O)Nc2cccc3c2O[C@@H](CN(C)C(=O)NC2CCCCC2)[C@@H](C)CN([C@@H](C)CO)C3=O)cc1	x	x	x	1	0	x
CC(=O)N(C)C[C@@H]1Oc2ncc(C3=CCCC3)cc2C(=O)N([C@@H](C)CO)C[C@@H]1C	x	x	x	-1	0	x
[N-]=[N+]=NCc1ccccc1C[C@]1(C(=O)N2CCCCC2)COC(c2ccc(OCCCO)cc2)=N1	x	x	x	0	-2	x
CCCn1nnnc1NCc1ccc(N(C)C)cc1	x	1	3	4	-1	i

Assay outcomes (PubChem BioAssay)
